High-throughput results: PubChem, National Center for Advancing Translational Sciences (NCATS)
An excerpt weighted towards active compounds, which were near 10% of everything screened.
BAZ2B inh – inhibitors of human BAZ2B bromodomain | AlphaScreen BAZ2B-H3K14Ac peptide displacement | AID 504333 | Potency, µM (highest dose often 114 µM), inactives show at the top dose activity change, negative = inhibition, most hits filed as inhibitors | 360,000 compounds, 4.4% hits; also: potency is read from the fitted curve at half-maximal effect; % is scaled to controls: 0 for no effect and ±100 for the full control effect; nearly all actives have a fitted effect of over 60% in size
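AlphaScreen displacement: compounds (up to 110uM) incubated 30 min at room temperature with a preformed 50 nM BAZ2B/50 nM biotinylated H3K14Ac peptide complex in PBS pH 7.4 with Tween-20. Donor and acceptor beads at 10 ug/mL final added, 20 min light-protected before reading.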
JMJD2A Tudor – JMJD2A Tudor domain (human) inhibition; 390,000 compounds, 4.4% hits; O75164; AID 504339; Potency, µM (titrated, usually from 114 µM), for the others: at the highest dose activity change, negative = inhibition, most hits filed as inhibitors; AlphaScreen JMJD2A-Tudor / H3K4me3 peptide binding; also: potency is read from the fitted curve at half-maximal effect; % is scaled to controls: 0 for no effect and ±100 for the full control effect; nearly all actives have a fitted effect of over 50% in size
CtBP-E1A blk – inhibitors of CtBP/E1A interaction. AlphaScreen GST-E1A/His-CtBP binding, 1536-well; hits give low values. activity change, % (concentration not given with the values). 340,000 compounds, 0.49% hits; in the data active = activity change below about -65%; inconclusive = mostly about -30% to -63%; also: % is scaled to controls: 0 for no effect and ±100 for the full control effect
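Homogeneous bead-based format: GST-tagged E1A captured on glutathione donor beads, His-tagged CtBP on nickel acceptor beads; compounds precede bead addition by 2 h at 37 °C.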
HP1b chromo inh – HP1-beta chromodomain-methylated histone interaction inhibition; P83916; AlphaScreen HP1-beta / biotin-H3K9me3 peptide binding; Potency, µM (top dose mostly 114 µM), without a hit: top-dose activity change, negative = inhibition, most hits filed as inhibitors; 390,000 compounds, 0.56% hits; AID 540317; also: potency is read from the fitted curve at half-maximal effect; nearly all actives have a fitted effect of over 70% in size
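AlphaScreen: HP1-beta (50 nM) preformed 30 min with biotin-H3(1-18)K9me3 peptide (50 nM) in PBS pH 7.4, 0.01% Tween-20. Compound added for 30 min at RT, then streptavidin donor/nickel chelate acceptor beads (10 ug/mL) for 30 min.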
Six1-Eya2 blk – inhibitors of human Six1/Eya2 interaction; activity change, % (no concentration beside the values); Q15475+O00167; 360,000 compounds, 0.56% hits; AlphaScreen GST-Six1/His-Eya2 binding, biochemical; hits give low values; in the data active = activity change below about -65%; inconclusive = mostly about -30% to -63%; also: % is scaled to controls: 0 for no effect and ±100 for the full control effect
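AlphaScreen with GST-Six1 and His-Eya2 (5X mix: 250 nM and 500 nM), glutathione donor and nickel acceptor beads; buffer 50 mM Tris pH 8.0, 300 mM NaCl, 1 mM TCEP; 1 h at 37 C in the dark.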
G9a block – G9a (human) methyltransferase inhibition | G9a H3K9 monomethylation, AlphaScreen, 2 h | Potency, µM (series often up to 102 µM), inactives show at the top dose activity, negative = inhibition, usual class: inhibitors | 350,000 compounds, 8.8% hits | Q96KQ7; also: potency is read from the fitted curve at half-maximal effect; % is scaled to controls: 0 for no effect and ±100 for the full control effect; nearly all actives have a fitted effect of over 75% in size
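Signal arises when biotinylated H3K9 peptide, once monomethylated, bridges streptavidin donor and antibody-captured acceptor beads. Enzyme at 20 nM was preincubated 15 min with test compounds; peptide 500 nM and SAM 20 uM then reacted for 2 h.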
Starred values were filed as active, the others as inactive; ? = inconclusive; . = not tested or not shown; ! = a repeat was not active; [ ] = remark or other dose. Unless noted, calls follow the shape of the dose curve; as a rule, active = well fitted inhibition curve with a large enough effect; inconclusive = small, poorly fitted or top-dose-only effect; inactive = no such curve, though single readings can be large or run the other way.

SMILES | BAZ2B inh | JMJD2A Tudor | CtBP-E1A blk | HP1b chromo inh | Six1-Eya2 blk | G9a block
COc1cc(C(=S)N2CCN(c3cccc(Cl)c3)CC2)ccc1O | 45µM* | 63µM* | -10 | 7.1µM* | -18 | -5%[0.501 µM]
CC(=O)c1ccc(NC(=O)Nc2nnc(N3CCCC(C)C3)s2)cc1 (stereo not given) | -6% | -13% | . | 33% | . | 3%[59 µM]
CC(C)(C)OC(=O)NCCC(=O)N/N=C/c1cccc2cccnc12 | ? | ? | -79* | 32% | ? | 7%[59 µM]
CCOC(=O)c1c(NC(=O)CSc2nnc(CNC(=O)c3ccco3)n2C)sc2c1CCC2 | ? | -32% | -16 | 6% | -15 | 50µM*
O=C(O)c1cc(=O)n(Cc2ccccc2)c(=O)[nH]1 | ? | 28µM* | 3 | 17% | -1 | 16µM*
Cc1ccc(NC(=O)CCC(=O)c2cccs2)cc1 | 3% | -4% | -1 | 16% | 4 | 21%[12.7 µM]
COc1ccc(CC(=O)NCc2n[nH]c(=S)n2-c2cccc(Cl)c2)cc1 | -20% | 50µM* | 1 | 44% | 3 | 3.2µM*
COc1cc(/C=C2\CC(C(C)(C)C)C/C(=C\c3cc(OC)c(OC)c(OC)c3)C2=O)cc(OC)c1OC (stereo not given) | ? | ? | 3 | ? | -12 | -31%[2.33 µM]
CC1(C(=O)O)CCC(C(=O)NNC(=O)c2ccccc2Cl)C1(C)C (stereo not given) | . | -12% | -65* | 9% | 0 | .
Clc1ccccc1OCCCCN1CCNCC1 | 28µM* | 3.2µM* | -1 | ? | 5 | .
COc1ccc(C[C@H](N)C(=O)N[C@H]2[C@@H](O)[C@H](n3cnc4c(N(C)C)ncnc43)O[C@@H]2CO)cc1 | -6% | 79µM* | 9 | -3% | 3 | ?
CC1CCCN(CC(O)COc2ccc(Cl)cc2)C1 (stereo not given) | 1% | -5% | 4 | 7% | 2 | 9%[2.33 µM]
O=[N+]([O-])c1cc(C(F)(F)F)ccc1NCCNC(=S)Nc1ccc(Cl)cc1 | 20µM* | ? | 11 | -24% | ? | 28µM*
Cc1nnsc1C(=O)Oc1ccc(Cl)cc1 | 7% | -3% | . | 3% | . | 13µM*
Cc1ccc(S(=O)(=O)NNc2nc3ccccc3nc2C(F)(F)F)cc1 | 45µM* | 35µM* | -10 | -85% | -4 | 1.4µM*
COc1ccccc1-n1c(-c2ccc(F)cc2)coc1=O | -22% | -11% | 3 | 3% | -8 | -33%
COc1ccc(Cl)cc1NC(=O)c1ccc2c(c1)CCN2S(C)(=O)=O | -7% | -25% | . | 59% | . | 21%[59 µM]
COc1ccc(N2CCN(CCCNC(=O)C(=O)c3c(C)[nH]c4ccccc34)CC2)cc1 | 28µM* | 45µM* | -22 | ? | -19 | -1%[0.0925 µM]
CCOC(=O)C(Cc1ccnc2ccccc12)=NO | . | -19% | 2 | 7%[57 µM] | 10 | .
Cc1ccc2nc3c(cc(C(N)=S)c(=N)n3CCCOC(C)C)c(=O)n2c1 | -7% | ? | -4 | ? | -8 | 22µM*
CCOC(=O)c1cnc(NCc2ccccc2OC)c2ccccc12 | 120% | 61% | . | 68%[57 µM] | . | 57%[59 µM]
CCOc1ccc(NC(=O)C2CCCN(c3nn4cc(-c5ccc(OC)cc5)nc4s3)C2)cc1 (stereo not given) | -3% | -9% | . | 13% | . | 0%[59 µM]
Cc1ccc(CN2C(=O)C(=O)c3cc(Br)cc(C)c32)cc1 | 13µM* | 25µM* | . | 13µM* | . | 11µM*
COc1ccc(Cc2n[nH]c(=S)n2C)cc1Br | 11% | 20µM* | 1 | 5% | 1 | ?
CN1CCN(c2ccc(NC(=O)c3ccc(-c4cccc([N+](=O)[O-])c4)o3)cc2)CC1 | 45µM* | ? | 0 | ? | ? | ?
SMILES | BAZ2B inh | JMJD2A Tudor | CtBP-E1A blk | HP1b chromo inh | Six1-Eya2 blk | G9a block
C/C=C/c1ccc(OCCOc2cc(C=O)ccc2OC)c(OC)c1 | 2% | 11% | 1 | 58% | -7 | 23%
COc1ccc(S(=O)(=O)Nc2nc3c(s2)C(=O)CC(C)(C)C3)cc1 | 22% | -6% | -22 | 15% | -4 | -30%[59 µM]
CCc1cccc(CC)c1NC(=O)c1cccc(N)c1 | -5% | 56µM* | -2 | ? | 5 | 36%[12.7 µM]
CN(C)c1ccc(CNC(=O)CN2C(=O)CCn3nc(-c4cn(C)c5ccccc45)cc32)cc1 | 45µM* | 50µM* | . | -9%[57 µM] | . | ?
Nc1nnc2c(n1)CCCC2 | 50µM* | 22µM* | -25 | 21% | -22 | ?
O=C(CN1CCN(c2ccccc2O)CC1)Nc1ccc(S(=O)(=O)N2CCCCCC2)cc1 | -6% | -23% | 0 | 2% | -8 | 45µM*
COc1cc(C2CC(=O)N3CN(c4ccccc4C)CSC3=C2C#N)cc(OC)c1OC (stereo not given) | ? | . | . | . | . | 1.4µM*
O=S(=O)(CCN1CCN(C(c2ccccc2)c2ccccc2)CC1)C(F)(F)F | . | -16% | 5 | -10% | 4 | 3.5µM*
C=CCn1c(O)c(N=NC(=S)Nc2cccc(C)c2)c2ccccc21 | 3.2µM* | 8.9µM* | 4 | ? | ? | 14µM*
COc1nsnc1NS(=O)(=O)c1ccc(NC(=S)NC(=O)c2cccnc2)cc1 | ? | 11µM* | 0 | ? | -1 | .
Cc1ccnc(SCC(=O)c2cccs2)n1 | -4% | -8% | 0 | 35% | -4 | 35µM*
CCCCN(C)CCNC(=O)c1c2c(nc3ccccc13)C(=O)N(C1CCCCC1)C2 | -12% | -11% | . | 1% | . | 5%[59 µM]
OCCN1CCN(CC(O)COc2ccc3ccccc3c2)CC1 (stereo not given) | 3% | -33% | 0 | 25% | -5 | ?
Cc1ccc(CNC(=O)Nc2ccc(OC(F)(F)F)cc2)n1C | ? | -35% | -2 | -3% | 0 | 50µM*
O=C(COc1cccc2cccnc12)N/N=C/c1ccccc1O | -35% | -33% | -25 | 97% | -18 | .
Cc1[nH]n(-c2ccccc2)c(=O)c1N=Nc1ccc2c(c1)OCO2 | 1.8µM* | ? | 0 | -4% | 16 | 3.2µM*
Cc1ccc(C)c(C(=O)COC(=O)CNS(=O)(=O)c2ccccc2)c1 | 4% | -14% | 4 | 1% | 4 | 71µM*
CNC(=S)Nc1ccc2nc(C)c(C)nc2c1 | ? | 2% | 6 | 38% | -1 | ?
O=C(CCCCCn1c(=O)[nH]c2ccccc2c1=O)NCc1cccc(Cl)c1 | 0% | -16% | . | 3% | . | 6%[59 µM]
Cc1ccsc1CN1CCc2nc(Nc3ccccc3)ncc2C1 | ? | ? | . | -13% | . | -46%[59 µM]
CSCCC(NC(=O)c1cccc(S(=O)(=O)N2CCOCC2)c1)C(=O)Nc1cccc(C)c1 (stereo not given) | -4% | -2% | 4 | 20% | -3 | 10µM*
